Compound activity (PubChem)
Sampled rows, rich in hits. Any-hit rate of the full collection: about 7.9%.
HCMV antiviral – human cytomegalovirus inhibition; actives 4.5% (n = 410,000); HFF cells, HCMV-luciferase reporter, 72 h; active compounds read low; activity change, negative = inhibition, % at 57.5 µM; in the data active means activity change below about -60%; inconclusive means no clear call, values can overlap the other calls; inactive means above about -39%
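Two-dose cell screen: HFF monolayers treated with compounds and infected with luciferase-expressing HCMV at 1 PFU/cell, 72 h at 37C, then lysed for luciferase measurement.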
Marburg entry inh – blocks Marburg virus binding to or entry into cells; Marburg virus pseudotyped entry inhibition, cell reporter; Potency, µM (highest dose often 37.8 µM), for the others: at the top dose activity change, negative = inhibition, usual class: inhibitors; actives 1.8% (n = 300,000); calls by dose curve; tested in HEK293 cells; further: potency means the concentration at half of the fitted maximal effect
FMDV inh – antivirals against foot and mouth disease virus | FMDV antiviral cell-based qHTS | Potency, µM (top dose mostly 57.9 µM), for the others: top-dose activity change, negative = inhibition, actives largely listed as inhibitors | actives 1.2% (n = 410,000) | AID 1159524; calls by dose curve; tested in HEK293T cells; further: read-out not given here; potency means the concentration at half of the fitted maximal effect; nearly all actives have a fitted effect of over 45% in size
Lassa entry inh – inhibitors of Lassa virus binding or cell entry; Lassa virus pseudotype entry inhibition, cell reporter; Potency, µM (titrated, usually from 37.9 µM), without a hit: at the highest dose activity change, negative = inhibition, hits mostly inhibitors; actives 1.2% (n = 300,000); AID 540256; calls by dose curve; tested in HEK293 cells; further: potency means the concentration at half of the fitted maximal effect; nearly all actives have a fitted effect of over 50% in size
HCV inhibitor – HCV inhibition; Potency, µM (series often up to 41.8 µM), without a hit: at the highest dose activity change, negative = inhibition, usual class: inhibitors; actives 3.4% (n = 340,000); Huh7.5.1 HCVcc-Cre infection, luciferase reporter, 44 h; AID 651820; active means well fitted inhibition curve with a large enough effect; inconclusive means small, poorly fitted or top-dose-only effect, or another doubt; inactive means no such curve, though single readings can be large or run the other way; further: potency means the concentration at half of the fitted maximal effect
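Compounds are dispensed onto cells plated 4 h earlier at 1,000 per well, with HCVcc-Cre virus (about 0.5 moi) added next. Following 44 h of culture, luminescent signal is measured for 15 sec after 15 min with substrate at room temperature.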
The depositor's hits bear a star; ? = inconclusive; . = no result shown; + = active, no number; [ ] = dose if it differs, or a comment. On the % scale 0 is the no-effect control and ±100 the full control effect.

SMILES	HCMV antiviral	Marburg entry inh	FMDV inh	Lassa entry inh	HCV inhibitor
BrC(=C\c1ccccc1)/C=N/n1cnnc1	-98.5*	.	?	.	10µM*
Fc1ccc(NC(=S)Nc2ccccc2OC(F)F)cc1Cl	?	-22.4%	0.0%	13.0%	?
O=C(NC1CCN(Cc2ccc(Cl)cc2Cl)CC1)c1ccccc1	-80.8*	?	?	?	?
COc1ccc(-c2nc(SCC(=O)NCC3CCCO3)c(-c3ccc(Cl)cc3)[nH]2)cc1 (stereo not drawn)	-19.8	-4.4%[46.1 µM]	-4.6%	-7.1%[46.1 µM]	.
CC(C)(C)c1ccc(O)c(N=Cc2cc(Br)ccc2O)c1	-37.0	.	?	.	-3.8%
O=c1[nH]c(O)c(/C=C2/C=CC(c3cc(Cl)ccc3Cl)=N2)c(=O)[nH]1	0.0	?	?	13µM*	31.6µM*
O=C(/C=C/c1ccc(Cl)cc1)Nc1cc(S(=O)(=O)N2CCOCC2)ccc1N1CCOCC1	-30.9	?	-15.7%	4.47µM*	?
CC(C)(C)c1ccc(/C=N/NC(=O)c2ccccn2)cc1	108.9	3.16µM*	-74.4%	?	?
COc1ccc(OC)c(C2C3=C(COC3=O)Nc3cc4c(cc32)OCO4)c1 (stereo not drawn)	-84.2*	0.259µM*	-22.3%	-32.9%	-6.5%
C/C(=N\Nc1ccc([N+](=O)[O-])cc1)c1ccc(-n2nncc2C)cc1	-66.4*	?	-9.8%	?	?
CCc1ccc(NC(=O)[C@H](Cc2c[nH]c3ccccc23)NC(=O)[C@@H]2Cc3ccccc3CN2)cc1	.	.	8.3%	.	3.55µM*
OC1CCCN(c2c3c(nc4cc(-c5cccc(Cl)c5)nn24)CCC3)C1 (stereo not drawn)	1.8	?	.	2.2%	?
CC(/C=C/c1ccccc1)=N\NC(N)=S	-4.9	?	-8.5%	-18.2%	15.8µM*
COc1ccc(OC)c(C2CC(=O)c3c([nH]c(C(=O)OC(C)C)c3C)C2)c1 (stereo not drawn)	-70.5*	.	-4.7%	.	?
Cc1cccc(Cc2c(C)nc3nc(SCc4ccccc4C)nn3c2C)c1	22.0	.	-9.2%	2.9%[46.1 µM]	.
CCOc1ccc(NC(=O)OCCN2CCN(CCc3ccccc3)C(C)C2)cc1 (stereo not drawn)	?	?	?	?	11.2µM*
CCOc1ccc(-n2c(-c3ccco3)nc3c(cnn3-c3ccc(C)cc3)c2=O)cc1	19.0	?	-23.7%	-16.4%[46.1 µM]	3.3%
CCn1c(-c2ccccc2F)nc2cc(NC(C)=O)cc(C(=O)N(C)Cc3ccccn3)c21	.	.	-12.2%	.	.
COc1ccc2c(c1)Sc1ccccc1N2	-80.7*	-12.8%[46.1 µM]	20.8%	11.6%	?
O=C(CCN1CCCCCC1)Nc1cccc(Cl)c1	-60.5*	-24.3%	2.9%	-16.3%	-5.6%
CSCCC1c2cccn2-c2ccccc2N1C=Nc1c(C)cccc1C (stereo not drawn)	15.9	.	.	.	.
CCOc1ccc(N(CC(=O)NC2CCCCC2)C(=O)CCCC(=O)Nc2ccccn2)cc1	22.5	-0.9%[46.1 µM]	42.9%	10µM*	-2.2%
CCCN1CCN(CCCNC(=O)c2ccc3c(=O)n(CCc4ccccc4)c(=O)[nH]c3c2)CC1	-6.6	5.7%[46.1 µM]	81.8%	7.2%[46.1 µM]	?
COc1ccc(CN2CCC(n3cc(C(=O)N4CCCCC4)nn3)CC2)c(OC)c1	.	.	-10.2%	.	.
CCCCn1nnnc1C(c1cc2ccccc2o1)N1CCN(CCN(C)C)CC1 (stereo not drawn)	-14.5	.	-5.9%	.	.
SMILES	HCMV antiviral	Marburg entry inh	FMDV inh	Lassa entry inh	HCV inhibitor
CCOC(=O)c1c(-c2ccccc2)oc2ccc(OCC(O)CN(C)C)cc12 (stereo not drawn)	-36.8	?	-12.8%	?	14.1µM*
C/C(CCc1ccccc1)=N\NC(=O)COc1ccccc1C	26.3	?	-1.1%	.	?
Fc1ccccc1COc1ccc(Br)cc1CNCC1CCCO1 (stereo not drawn)	-27.9	.	?	.	-16.8%
COc1cccc2sc(=NC(=O)CS(=O)(=O)c3ccc(F)cc3)n(C)c12	-18.6	-4.0%	?	-0.7%	2.5%[8.37 µM]
CC1(C(=O)NS(=O)(=O)c2ccccc2Cl)CCN1C(=O)Cc1ccccc1Cl (stereo not drawn)	-15.5	.	4.1%	.	.
COc1ccc(NC(=O)c2cc3c(=O)n(Cc4cccnc4)ccc3nc2C)cc1Cl	-8.2	.	-12.4%	-8.7%[46.1 µM]	.
Cc1ccccc1NC(=O)CSCc1cc(=O)n2ccsc2n1	31.9	.	-9.1%	.	14.4%
CCc1cccc(C)c1NC(=O)COC(=O)c1c2c(nc3ccccc13)/C(=C\c1cccs1)CCC2	-28.2	?	-22.5%	-2.9%	1.12µM*
O=C(COC(=O)c1cccc(-n2cnnn2)c1)c1ccc(F)cc1	48.9	-7.3%	67.1%	?	28.0%
Fc1ccc(Nc2nc(SCc3cccc(Cl)c3)nc3ccccc23)cc1	-94.8*	.	-26.5%	21.0%[46.1 µM]	.
COc1ccc(OC)c(NC(=O)CSc2ncnc3c2cnn3-c2ccccc2Cl)c1	.	1.83µM*	7.94µM*	?	0.891µM*
CCN1CC(CN(C)Cc2cn(-c3ccc(C)cc3)nc2-c2cccc(C)c2)CC1=O (stereo not drawn)	13.4	11.2µM*	-1.4%	?	-12.0%
CC1CC(C)CN(CCCSc2ccccc2)C1 (stereo not drawn)	-4.1	2.91µM*	-1.7%	?	-13.6%
COc1ccc(C(=O)c2c[nH]c(C(=O)N=CN(C)C)c2)cc1	57.4	?	24.4%	.	7.3%
COc1ccccc1N=Nc1[nH]c2ccc(C)cc2c1O	40.4	?	30.2%	?	2.1%
Cc1ccc(NC(=O)CCN2CCN(C/C=C/c3ccccc3)CC2)cc1	-39.0	8.91µM*	?	-29.6%	?
COc1cc(Cl)c(C)cc1NC(=O)CN1CCN(C(=O)C2CC2)CC1	.	.	-14.9%	.	?
Nc1n[nH]c(-c2ccc([N+](=O)[O-])cc2[N+](=O)[O-])n1	18.2	.	2.1%	.	26.0%
COc1ccc(CN2CCN(c3ncc(C(=O)Nc4ccccc4)o3)C2=O)cc1	12.2	.	.	.	.
CN(C(=O)CSc1nnc(-c2ccco2)n1C)C1CCCCC1	-12.7	?	1.0%	?	16.6%
COc1cccc(COc2ccc3c(C)cc(=O)oc3c2)c1	68.1	?	28.4%	?	-41.9%
CCN1CCN(c2ncnc3c2cnn3-c2cc(Cl)ccc2C)CC1	-15.5	.	0.0%	-22.6%[46.1 µM]	.
Fc1ccc(Nc2nc(SCc3ccc(Cl)cc3)nc3ccccc23)cc1	?	.	-9.9%	?	.
CCOC(=O)C1=C(CN2CCCCC2)NC(=O)NC1c1cc(C)ccc1C (stereo not drawn)	1.3	9.2µM*	?	-24.7%[46.1 µM]	.
CCOc1ccc(OCc2ccc(C(=O)NN=Cc3ccc[nH]3)cc2)cc1	+	0.282µM*	-12.9%	?	0.562µM*
COC(=O)[C@@H]1CCCN1Cc1ccc2c(c1)CN(Cc1cc(OC)c3c(c1)OCO3)CCO2	.	.	-9.2%	.	.
O=C(NC1CCCCC1)c1ccc2c(c1)N(Cc1ccccc1Cl)C(=O)c1ccccc1S2	-16.6	.	18.8%	-0.2%[46.1 µM]	.
